Compounds with a hit are over-represented: about 18% of the library has one in this group of screens.
RORgamma inh – blocks mouse ROR gamma transcriptional activity. P51450. Drosophila S2 Gal4-RORgamma UAS-luciferase reporter, 20 h. Potency, µM (doses to about 53.6 µM), for the others: at the top dose activity change, negative = inhibition, hits mostly inhibitors. actives 5.4% (n = 310,000). AID 2551; further: potency means the concentration at half of the fitted maximal effect; nearly all actives have a fitted effect of over 60% in size
Target sequence (P51450 whole entry, looked up, the tested form may be a part): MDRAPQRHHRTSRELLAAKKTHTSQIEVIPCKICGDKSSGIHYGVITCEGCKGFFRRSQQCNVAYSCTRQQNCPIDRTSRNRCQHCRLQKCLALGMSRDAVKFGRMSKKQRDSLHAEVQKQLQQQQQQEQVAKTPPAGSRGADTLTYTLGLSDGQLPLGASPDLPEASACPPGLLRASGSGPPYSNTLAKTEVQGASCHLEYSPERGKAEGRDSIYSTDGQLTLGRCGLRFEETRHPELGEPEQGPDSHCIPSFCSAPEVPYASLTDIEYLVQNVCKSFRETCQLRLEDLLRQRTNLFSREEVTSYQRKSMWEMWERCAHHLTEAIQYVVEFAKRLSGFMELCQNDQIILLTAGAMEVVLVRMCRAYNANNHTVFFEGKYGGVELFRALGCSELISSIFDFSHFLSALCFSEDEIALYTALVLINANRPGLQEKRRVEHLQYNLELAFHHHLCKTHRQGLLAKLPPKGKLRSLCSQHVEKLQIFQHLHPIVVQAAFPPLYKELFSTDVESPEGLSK
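Compounds are pin-transferred onto Drosophila Schneider cells expressing a copper-inducible Gal4–ROR gamma transactivation domain fusion. After 1 hr, copper sulfate is added to 700 uM final; luciferase is read 20 hr later.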
IL1B secr inh – inflammasome signaling inhibition, IL-1 beta readout | actives 4.7% (n = 360,000) | activity change, % at 57.5 µM | THP-1 LPS/ATP IL-1B secretion, AlphaLISA, 16 h; active compounds read low; in the data active means activity change below about -50%; inconclusive means mostly about -30% to -49%
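Secreted IL-1B measured by AlphaLISA bead assay after 16 h compound exposure of THP-1 cells; compounds (final up to 57.5 uM) added 1 h before LPS (250 ng/mL) and ATP (1.25 mM) stimulation; lower signal means less secretion.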
LDHA inh – inhibitors of human lactate dehydrogenase A | P00338 | purified LDHA, NADH/diaphorase-resazurin fluorescence; active compounds read low | activity change, % (values are at about 110 or 230 µM) | actives 0.15% (n = 480,000) | AID 1347041; in the data active means activity change below about -30%; inconclusive means mostly about -25% to -30%;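 further: plate controls were DMSO wells for no effect and wells without enzyme for full effect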
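Remaining NADH was detected by diaphorase (0.133 mg/mL) converting 37 µM resazurin to fluorescent resorufin, read at 0 and 20 minutes. The preceding 5-minute room-temperature reaction used 2 nM LDHA, 0.2 mM sodium pyruvate and 0.06 mM NADH at pH 7.4.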
Gal4-VP16 FLuc – inhibits Gal4-VP16 luciferase reporter, ROR gamma counter-screen | actives 3.5% (n = 310,000) | Drosophila S2 Gal4-VP16 UAS-luciferase, luminescence, 20 h | Potency, µM (top dose mostly 53.6 µM), for inactives: top-dose activity, negative = inhibition, hits mostly inhibitors;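 further: Gal4-VP16 expression switched on by copper sulfate through the metallothionein promoter; potency means the concentration at half of the fitted maximal effect; nearly all actives have a fitted effect of over 50% in size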
DT40 TDP1 no CPT – qHTS for Inhibitors of human tyrosyl-DNA phosphodiesterase 1 (TDP1): qHTS in cells in absence of CPT. DT40 Tdp1-/- hTDP1 cells, no CPT, ATP luminescence, 48 h. actives 15% (n = 420,000). Potency, µM (doses to about 46.2 µM), inactives show at the top dose activity change, negative = growth inhibition, actives largely listed as inhibitors; further: potency means the concentration at half of the fitted maximal effect; nearly all actives have a fitted effect of over 55% in size
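Cells were dispensed at 400 per well, compounds added by pin tool, plates incubated ≥48 hr at 37 °C, then CellTiter-Glo added for 30 min at room temperature before luminescence reading. Line: DT40 Tdp1-/- complemented with hTDP1; camptothecin omitted.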
DT40 TDP1 CPT – DT40-hTDP1 cell growth loss with CPT; Potency, µM (titrated, usually from 46.2 µM), inactives show at the top dose activity change, negative = growth inhibition, most hits filed as inhibitors; actives 12% (n = 420,000); AID 686979; chicken DT40 Tdp1-/-;hTDP1 cells + 20 nM CPT, ATP luminescence, 48 h; further: potency means the concentration at half of the fitted maximal effect; nearly all actives have a fitted effect of over 55% in size
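Chicken DT40 Tdp1-/- cells stably complemented with human TDP1 were seeded at 400 cells/well in medium containing 20 nM camptothecin, exposed to pin-transferred compounds, and grown at 37 °C for at least 48 hr. Viability was read as ATP luminescence.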
Numbers without * were called inactive; ? = inconclusive; · = no result given; [ ] = dose if it differs, or a comment. Unless noted, the call rests on the fitted dose curve; in most records, active means well fitted curve in the direction sought with a large enough effect; inconclusive means small, poorly fitted or top-dose-only effect, or another doubt; inactive means no such curve, though single readings can be large; an effect the other way counts as inactive or inconclusive. Unless noted, on the % scale 0 is the no-effect control and ±100 the full control effect.

SMILES	RORgamma inh	IL1B secr inh	LDHA inh	Gal4-VP16 FLuc	DT40 TDP1 no CPT	DT40 TDP1 CPT
O=C(NC(=S)Nc1ccccc1N1CCOCC1)c1sc2ccccc2c1Cl	?	9	-15	2%	?	-27%
COCCN(Cc1nc2ccccc2c(=O)[nH]1)C(=O)COc1c(C)cc(Cl)cc1C	·	-19	-1	·	?	?
Cc1ccc(C)c(-c2[nH]c3ccccc3c2C=O)c1	·	·	10	·	·	·
COC(=O)c1ccc(OCC(=O)c2ccc3c(c2)CCO3)c(OC)c1	·	·	6	·	·	·
Cc1ccc(C)c(C(=O)COC(=O)c2ccc(C(=O)c3ccccc3)cc2)c1	·	·	5	·	·	·
Cc1ccccc1NC(=S)NC1CCCC1	7.9µM*	-2	-6	8.9µM*	-23%	-19%
CCCCCCSc1cccc(-c2nc3cc(C)ccn3c2NC2CCCCC2)c1	·	-74*	0	·	16µM*	21µM*
Cc1cnc2c(S(=O)(=O)N3CCNCC3)cccc2c1	·	·	-13	·	·	·
CN1CC=C2C(C#N)=C(N)C(C#N)(C#N)C(c3cccc(Cl)c3Cl)C2C1 (stereo unspecified)	?	-103*	0	14%	?	23µM*
O=C(CN1C(=O)C2(SCC(=O)N2c2ccccc2)c2ccccc21)NCCc1ccccc1 (stereo unspecified)	·	·	-7	·	·	·
NS(=O)(=O)c1ccc(N2N=C(c3ccc(Br)cc3)CC2c2ccc(F)cc2)cc1 (stereo unspecified)	?	-76*	-3	?	?	?
COc1ccc(OC)c(-c2cc(C(=O)O)c3cc4ccccc4cc3n2)c1	·	13	1	·	-3%	-2%
COc1cc(NC(=O)C2CC(c3ccccc3Cl)=NO2)cc(OC)c1OC (stereo unspecified)	?	-11	-5	16µM*	23µM*	16µM*
CCCC(=O)Nc1cccc(-c2nc3cc(C)cc(C)c3o2)c1C	·	·	0	·	·	·
COc1ccc(OC)c(-c2cc(C(=O)Nc3ccccc3C(N)=O)c3ccccc3n2)c1	·	-10	-3	·	8.2µM*	21µM*
Cc1nc(SCC(=O)N2CCCCCC2)c2c(=O)n(C)c(=O)n(CC(C)C)c2n1	·	-29	1	·	13µM*	?
COc1ccc(NC(=O)CSCC(=O)Nc2ccc(S(=O)(=O)N3CCCC3)cc2)cc1	-24%	0	-5	0%	-13%	-5%
CCOC(=O)[C@]12CCCC=C1N(CCc1ccc(OC)c(OC)c1)C(=O)[C@H](CC(=O)N1CCSCC1)C2	·	-10	6	·	?	16µM*
O=S(=O)(c1ccccc1F)N1CCN(c2nc(-c3cccnc3)nc3ccccc23)CC1	·	4	1	·	21µM*	?
Cc1ccc(OCCSc2nc3ccccc3n2CCC(=O)O)cc1	14%	0	-4	-19%	0%	-20%
CC(=O)Nc1ccc(NC(=O)c2nccnc2-c2nc3ccccc3s2)cc1Cl	·	·	-13	·	·	·
CCCCCCCCN1C(=O)[C@H](CC(=O)NCCc2ccccc2OC)C[C@@]2(C(=O)OCC)CCCC=C12	·	?	7	·	29µM*	?
CC1(C)N=C(N)N=C(N)N1c1ccccc1	6%	-7	-3	7%	0.13µM*	0.73µM*
COc1ccccc1NC(=S)NCCc1ccc(Cl)cc1	1.8µM*	1	-3	7.1µM*	?	?
COc1cc(C(=O)N/N=C(\Cc2ncc[nH]2)c2ccccc2)cc(OC)c1OC	?	69	-6	-7%	5.2µM*	2.1µM*
SMILES	RORgamma inh	IL1B secr inh	LDHA inh	Gal4-VP16 FLuc	DT40 TDP1 no CPT	DT40 TDP1 CPT
Cc1ccc(-c2nnc(NC(=O)Cc3ccc(F)cc3)o2)c(C)c1	1.4µM*	-13	-8	1.3µM*	12µM*	10µM*
COCc1ccc(C(=O)NC(C)c2ccc(F)cc2)cc1 (stereo unspecified)	·	·	5	·	·	·
C/C(=N\Nc1nc2c(s1)CCCC2)c1ccc(Cl)cc1	1.3µM*	-55*	5	11µM*	8.2µM*	13µM*
COC(=O)c1ccccc1NC(=O)CN(c1cccc(C)c1C)S(C)(=O)=O	·	·	-1	·	·	·
Fc1ccccc1-c1nc2ccccc2[nH]1	35%	-2	-14	-4%	-21%	-6%
COc1ccccc1C1CC(=O)Nc2nc(-c3ccccc3)[nH]c(=O)c21 (stereo unspecified)	·	·	2	·	·	·
CC(C)N(Cc1ccccc1)S(=O)(=O)c1ccc(F)cc1	6%	-20	-3	?	9.2µM*	?
O=C(CCc1cccnc1)NCc1ccccn1	·	·	-1	·	·	·
CN(C)c1ccc(/C=C/C=N/Nc2nc(N3CCOCC3)nc(N3CCOCC3)n2)cc1	2%	-14	5	1%[10 µM]	?	16µM*
CCc1ccc(C(=O)CSc2n[nH]c(C(C)C)n2)cc1	·	·	5	·	·	·
CCC1CCCCN1C(=O)CSc1nc(-c2ccc(OC)cc2)cc(C(F)(F)F)n1 (stereo unspecified)	·	·	3	·	9.2µM*	23µM*
O=C(NCCc1ccccc1)c1ccc2c(c1)OCO2	2.8µM*	-6	1	5µM*	?	-19%
Cc1cccc(N2CCN(C(c3ccccc3)c3nnc(-c4ccccc4Cl)o3)CC2)c1C (stereo unspecified)	·	·	1	·	?	21µM*
CCOc1ccccc1N1CCN(Cc2ccco2)CC1	-42%	-16	-7	-16%	-17%	-25%
COc1ccc2cc(C(=O)NC(CN(C)C)c3ccccc3)[nH]c2c1 (stereo unspecified)	·	·	12	·	·	·
Cc1c(Cl)ccc2sc(N3CCN(C(=O)c4ccco4)CC3)nc12	·	·	-3	·	12µM*	15µM*
CSc1nc2ccc3nc(NC(=O)C4COc5ccccc5O4)sc3c2s1 (stereo unspecified)	10µM*	-21	-11	-19%	?	?
CCCCn1nc(C(=O)Nc2ccc3oc(C)nc3c2)c2ccccc2c1=O	·	·	7	·	·	·
